An excerpt weighted towards active compounds, which were near 19% of everything screened.
TDP1 cell noCPT: qHTS for Inhibitors of human tyrosyl-DNA phosphodiesterase 1 (TDP1): qHTS in cells in absence of CPT. DT40 Tdp1-/- hTDP1 cells, no CPT, ATP luminescence, 48 h. Potency, µM (titrated, usually from 46.2 µM), without a hit: at the top dose activity change, negative = growth inhibition, most hits filed as inhibitors. actives 15% (n = 420,000). AID 686978, 2013; also: potency is read from the fitted curve at half-maximal effect; nearly all actives have a fitted effect of over 55% in size
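Luminescent ATP content (CellTiter-Glo) served as the growth readout. Knockout chicken DT40 cells expressing human TDP1 were exposed to compounds without camptothecin for a minimum 48 hr at 37 °C.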
TDP1 cell CPT: qHTS for Inhibitors of human tyrosyl-DNA phosphodiesterase 1 (TDP1): qHTS in cells in presence of CPT | actives 12% (n = 420,000) | Potency, µM (highest dose often 46.2 µM), for the others: top-dose activity change, negative = growth inhibition, actives largely listed as inhibitors | chicken DT40 Tdp1-/-;hTDP1 cells + 20 nM CPT, ATP luminescence, 48 h | AID 686979, 2013; also: potency is read from the fitted curve at half-maximal effect; nearly all actives have a fitted effect of over 55% in size
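Chicken DT40 Tdp1-/- cells complemented with human TDP1, 400 cells/well, exposed to compounds plus 20 nM camptothecin for at least 48 h at 37 C; viability read as ATP content by CellTiter-Glo luminescence.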
HT1080 IDH1KD tx: qHTS for induction of synthetic lethality in tumor cells producing 2HG: qHTS for the HT-1080-IDH1KD cell line | HT-1080 IDH1 knockdown viability, ATP luminescence, 48 h | Potency, µM (highest dose often 46.1 µM), for inactives: at the top dose activity, negative = toxicity, actives largely listed as cytotoxic | AID 686971, 2013 | actives 2% (n = 360,000);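 also: potency is read from the fitted curve at half-maximal effect; 0% = DMSO wells and -100% = cell-free medium wells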
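IDH1KD HT-1080 cells, 750/well, RPMI + 5% FBS; compound pinned after 2 h settling; 48 h, 37 °C; CellTiter-Glo luminescence; % activity normalised to DMSO and no-cell wells; curves fitted, classed by r2 and efficacy.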
IL-1B inflam inh: qHTS for Inhibitors of Inflammasome Signaling: IL-1-beta AlphaLISA Primary Screen; THP-1 LPS/ATP IL-1B secretion, AlphaLISA, 16 h; stronger effect = lower value; activity change, % at 57.5 µM; actives 4.7% (n = 360,000); in the data active = activity change below about -50%; inconclusive = mostly about -30% to -49%
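Secreted IL-1B measured by AlphaLISA bead assay after 16 h compound exposure of THP-1 cells; compounds (final up to 57.5 uM) added 1 h before LPS (250 ng/mL) and ATP (1.25 mM) stimulation; lower signal means less secretion.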
HT1080-NT tox: qHTS for induction of synthetic lethality in tumor cells producing 2HG: qHTS for the HT-1080-NT fibrosarcoma cell line; Potency, µM (highest dose often 46.1 µM), for the others: at the highest dose activity, negative = less viability, most hits filed as cytotoxic; AID 686970, 2013; HT-1080-NT fibrosarcoma viability, CellTiter-Glo ATP luminescence, 48 h; actives 1.6% (n = 360,000);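 also: NT is the 2HG producing partner of a matched IDH1 knockdown line; potency is read from the fitted curve at half-maximal effect; 0% = DMSO-treated cells and -100% = media-only wells without cells; nearly all actives have a fitted effect of over 55% in size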
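HT-1080-NT; 750 cells/well; 5% FBS RPMI; 48 h compound, 37 degrees C; CellTiter-Glo luminescence; curve fitting and curve-class assignment.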
The depositor's hits bear a star; ? = inconclusive; / = not tested or not shown; [ ] = remark or other dose. Unless noted, calls follow the shape of the dose curve; as a rule, active = well fitted curve in the direction sought with a large enough effect; inconclusive = small, poorly fitted or top-dose-only effect, or another doubt; inactive = no such curve, though single readings can be large; an effect the other way counts as inactive or inconclusive. Unless noted, % is scaled to controls: 0 for no effect and ±100 for the full control effect.

SMILES | TDP1 cell noCPT | TDP1 cell CPT | HT1080 IDH1KD tx | IL-1B inflam inh | HT1080-NT tox
COc1ccc(CNC(=O)CCC(=O)N2CC3CCCN3c3ccccc32)c(OC)c1 (configuration not stated) | 21µM* | 18µM* | / | / | /
CCOc1ccc(CN(C)CC(O)COC(c2ccc(OC)cc2)c2ccc(OC)cc2)cc1 (configuration not stated) | 18µM* | ? | ? | -59* | 16µM*
COC(=O)c1sccc1NC(=O)Nc1ccccc1OC | -4% | -6% | 1% | -1 | -2%
COCCN1CCN(C(=O)c2cnn(-c3nccc(-c4ccco4)n3)c2C2CC2)CC1 | -4% | 0% | / | / | /
COc1ccc(Nc2nc(N3CCCCC3)c3ccccc3n2)cc1 | 18µM* | 18µM* | ? | -101* | -25%
Cn1c(NCc2cccs2)nc2ccccc21 | -21% | -3% | 3% | 7 | -2%
C/C(=N\NC(=O)c1ccc(Cl)c(Cl)c1)c1cccc(NC(=O)C(C)C)c1 | -23% | -8% | -1% | 0 | -6%
COc1cc(/C=C/C(=O)N2C(=O)c3cccc(N)c3C2=O)cc(OC)c1OC | 29µM* | 5.8µM* | -8% | -20 | -9%
Oc1ccc(C[C@H]2CNC(=S)N2CCc2cc(C(F)(F)F)cc(C(F)(F)F)c2)cc1 | ? | -19% | 0% | 15 | 4%
CCOc1cc(/C=C/c2nc3ccccc3c(=O)[nH]2)ccc1O | ? | ? | -9% | -3 | 0%
CCOc1cc2[nH]c(=O)n(Cc3ccc(C(=O)NCCOC)cc3)c(=O)c2cc1OCC | -10% | -1% | -2% | -22 | 2%
FCCCOc1ccc(/C=N/OCc2ccc(Cl)cc2)cc1 | -29% | -2% | 13% | -6 | 10%
CCOc1ccccc1NC(=O)COC(=O)c1ccccc1SCC(=O)N1CCCC1 | 16µM* | ? | -12% | 11 | 0%
COc1ccc(N(C(=O)c2ccc(Br)o2)C2C=CS(=O)(=O)C2)cc1 (configuration not stated) | 13µM* | 13µM* | -2% | 4 | 5%
O=C(CC1C[C@H](C(=O)N2CCCCC2)[C@@]2(CCc3ccccc3)c3[nH]c4ccccc4c3CCN2C1=O)NCc1cccc(C(F)(F)F)c1 (some centres not stated) | 16µM* | ? | 6% | ? | 7%
O=C(Nc1cccc(Cl)c1)c1nc[nH]c1C(=O)Nc1ccccc1F | 7.3µM* | 4.1µM* | 12% | 11 | 17%
O=C(c1ccc(S(=O)(=O)N2CCCC2)cc1)N1CCN(c2ccccc2)CC1 | -29% | -9% | 0% | 8 | -2%
COc1cc(O)c(C(CC(=O)N2CCN(c3ccccc3)CC2)c2ccc3c(c2)OCO3)c(OC)c1 (configuration not stated) | ? | ? | 2% | -18 | 10%
CCOC(=O)[C@]12CCC=C1N(CCC1=CCCCC1)C(=O)[C@H](CC(=O)NCc1cccc3ccccc13)C2 | ? | ? | -10% | -15 | -12%
CCOc1ccc(NC(=O)CCc2c(C)nc3nc(C)nn3c2C)cc1 | -18% | -1% | / | / | /
COc1ccc(C2c3ccc4ccccc4c3Oc3ncn(CCCO)c(=N)c32)cc1 (configuration not stated) | ? | ? | ? | -69* | 18µM*
CCCCc1c(-c2cccc(F)c2)ncn1CCc1ccccc1OC | 21µM* | 21µM* | ? | -74* | ?
COc1ccccc1C(CNc1ccc(S(=O)(=O)N2CCCC2)cc1[N+](=O)[O-])N(C)C (configuration not stated) | ? | 13µM* | -2% | ? | ?
O=C(CNC(=O)c1ccc(Br)o1)NNC(=O)COc1ccccc1Cl | 9% | -2% | -2% | 11 | 2%
CC(C)(C)OC(=O)C[C@H]1C/C=C\C[C@H](CC(=O)N(CCO)Cc2ccccc2)C(=O)N2CCC[C@H]2COC1=O | ? | 26µM* | 3% | -19 | 12%
SMILES | TDP1 cell noCPT | TDP1 cell CPT | HT1080 IDH1KD tx | IL-1B inflam inh | HT1080-NT tox
C=CCNC(=S)N/N=C/c1ccc(-c2ccc(Cl)cc2Cl)o1 | 5.8µM* | 5.2µM* | ? | 3 | ?
COc1ccccc1NC(=O)NC1(C(=O)N2CCCCC2)CCCCC1 | 5% | -21% | 5% | -76* | 12%
CC(=O)Nc1ccc(NC(=O)Cn2cnc3c(cnn3C(C)(C)C)c2=O)cc1 | -11% | -11% | -2% | -21 | 12%
CC1(C)Cc2c(sc3[nH]c(=S)n(Cc4ccco4)c(=O)c23)CO1 | ? | 21µM* | ? | ? | ?
COc1cc(C2N=C(N)Nc3nc4ccccc4n32)ccc1OCC(=O)O (configuration not stated) | 3% | 4% | / | / | /
Cn1c(=O)c2cc(NC(=O)NCc3ccccc3)ccc2n1C/C=C/c1ccccc1 | 7.3µM* | 7.3µM* | 8.2µM* | 0 | 8.2µM*
Cc1nc2ccc(NC(=O)Cc3ccc(Br)cc3)cc2s1 | -10% | -18% | -3% | -11 | ?
O=C(c1ccc(N2CCCS2(=O)=O)cc1)N1CCN(c2ccccc2)CC1 | -11% | -2% | -12% | 3 | 3%
CC1CCN(C(=O)c2cnn(-c3cccc(Cl)c3)c2C2CCN(C(=O)OC(C)(C)C)CC2)CC1 | ? | 21µM* | / | / | /
Cc1ccc(-n2c(C)cc(C(=O)COC(=O)c3c(C)noc3C)c2C)cc1 | 9.2µM* | 9.2µM* | -21% | -58* | -24%
CCc1cccc(NC(=O)c2c(C)oc3ncnc(N4CCCCC4)c23)c1 | 9.2µM* | 13µM* | / | / | /
O=C1CCCCN1CCC(=O)N1CCCC(Nc2ccc(F)c(F)c2)C1 (configuration not stated) | 9% | -2% | 20% | 1 | 16%
O=C(NC(=S)/C(=C1\CCCCCN1)[N+](=O)[O-])c1ccccc1 | 3% | -1% | -9% | 4 | -7%
CC1CCCN(C(=O)C(C)Sc2nc(-c3ccccc3)cc(C(F)(F)F)n2)C1 (configuration not stated) | ? | ? | 5% | -11 | ?
Cn1cc(C(=O)N/N=C/C2=C(N3CCOCC3)C(=C\c3ccccc3)/CC2)ccc1=O | ? | ? | 1% | 26 | -3%
Cc1onc(-c2ccc(Cl)cc2Cl)c1-c1csc(N/N=C/c2ccccc2Cl)n1 | 12µM* | ? | -12% | -20 | 15%
O=C1CCC(C(=O)NCc2ccccc2)N1 (configuration not stated) | 5% | 21% | 8% | -10 | 10%
CCOC(=O)c1ccc(S(=O)(=O)N2CCN(c3nc(-c4ccccc4)nc4ccccc34)CC2)cc1 | -5% | 20% | / | / | /
CN(C)S(=O)(=O)c1ccc(C(=O)NCC(=O)N/N=C/c2ccccc2Cl)cc1 | ? | -17% | -12% | -29 | -16%
CC(=O)c1ccc(S(=O)(=O)NC2CCCCCCC2)cc1 | ? | ? | -2% | 27 | 1%
CN(C)c1ccc(CNC(=O)c2cnc3sc(N4CCCCCC4)nn3c2=O)cc1 | ? | -14% | / | / | /
